From PubChem
Many of the other results were omitted from the sample, so hits are more common in it than they were.
CtBP-E1A inh – inhibitors of CtBP/E1A interaction; AlphaScreen GST-E1A/His-CtBP binding, 1536-well; active compounds read low; activity change, % (test concentration not listed); 340,000 tested, 0.49% active; AID 651724
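GST-E1A and His-tagged CtBP (125 nM each as 5X stock) were preincubated with pin-transferred compound for 2 h at 37 °C in the dark, then glutathione donor and nickel acceptor beads were added for 1 h before AlphaScreen reading.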
JMJD2E inh – JMJD2E (human) inhibition | B2RXH2 | JMJD2E catalytic domain, FDH-coupled NADH fluorescence (FDH is formaldehyde dehydrogenase) | Potency, µM (series often up to 57.1 µM), hits mostly inhibitors | 230,000 tested, 1.6% active; active = well fitted inhibition curve with a large enough effect, not every such curve was filed as active; inconclusive = small, poorly fitted or top-dose-only effect, or another doubt; inactive = no such curve, though single readings can be large or run the other way; note: nearly all actives have a fitted effect of over 50% in size
L3MBTL1 block – blocks human L3MBTL1 | Q9Y468 | AlphaScreen L3MBTL1–H3K9me1 peptide binding | Potency, µM (series often up to 57.1 µM), hits mostly inhibitors | 230,000 tested, 0.66% active | AID 485360; active = well fitted inhibition curve with a large enough effect; inconclusive = small, poorly fitted or top-dose-only effect; inactive = no such curve, though single readings can be large or run the other way; note: nearly all actives have a fitted effect of over 60% in size
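L3MBTL1 (50 nM) pre-complexed 30 min with biotinylated H3(1-15)K9me1 peptide (75 nM), then compounds added for 30 min at room temperature; AlphaScreen streptavidin donor/nickel chelate acceptor beads (10 ug/mL final) read after 30 min dark incubation.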
Six1-Eya2 inh – Six1/Eya2 interaction inhibition; 360,000 tested, 0.56% active; Q15475+O00167; AlphaScreen GST-Six1/His-Eya2 binding, biochemical; active compounds read low; activity change, % (test concentration not listed)
Target sequence (O00167 whole entry, looked up): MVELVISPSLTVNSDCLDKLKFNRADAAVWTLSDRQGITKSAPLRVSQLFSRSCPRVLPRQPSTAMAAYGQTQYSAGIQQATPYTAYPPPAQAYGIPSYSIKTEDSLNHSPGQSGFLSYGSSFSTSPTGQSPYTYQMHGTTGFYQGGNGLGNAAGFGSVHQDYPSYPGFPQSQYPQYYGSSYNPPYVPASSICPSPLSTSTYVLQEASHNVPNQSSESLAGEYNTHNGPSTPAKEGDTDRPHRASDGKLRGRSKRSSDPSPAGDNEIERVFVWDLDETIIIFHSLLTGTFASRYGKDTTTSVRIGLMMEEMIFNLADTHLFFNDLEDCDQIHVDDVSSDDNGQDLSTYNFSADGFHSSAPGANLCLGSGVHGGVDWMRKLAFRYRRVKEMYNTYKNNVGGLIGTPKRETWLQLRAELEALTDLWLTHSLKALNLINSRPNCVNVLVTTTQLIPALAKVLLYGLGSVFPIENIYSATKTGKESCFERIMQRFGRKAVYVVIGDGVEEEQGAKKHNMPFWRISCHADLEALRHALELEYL
Target sequence (Q15475 whole entry, looked up): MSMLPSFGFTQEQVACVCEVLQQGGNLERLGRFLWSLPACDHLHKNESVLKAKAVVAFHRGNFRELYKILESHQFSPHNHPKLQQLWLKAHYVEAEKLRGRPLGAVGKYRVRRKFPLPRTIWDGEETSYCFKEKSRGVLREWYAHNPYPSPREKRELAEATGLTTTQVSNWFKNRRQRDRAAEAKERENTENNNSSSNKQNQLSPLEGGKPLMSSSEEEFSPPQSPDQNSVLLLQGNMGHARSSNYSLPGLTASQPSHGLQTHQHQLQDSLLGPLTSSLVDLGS
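Compounds are tested against tagged Six1 and Eya2 proteins bridged by glutathione donor and nickel acceptor beads; after a one-hour incubation at 37 °C without light, AlphaScreen emission is recorded.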
Hits are given with their value; . = inactive; ? = inconclusive; / = no result given; ! = not active in a repeat; [ ] = remark or other dose. Cut-off read from the data, not from the text of the source, unless noted: active = activity change below about -65%; inconclusive = mostly about -30% to -63%; inactive = weaker than that.

SMILES	CtBP-E1A inh	JMJD2E inh	L3MBTL1 block	Six1-Eya2 inh
O=C(N/N=C/c1c(O)ccc2ccccc12)c1cccnc1	-91.6	/	/	-66.8
O=[N+]([O-])c1cc(/C=N/N/C(=N/c2ccccn2)c2ccccn2)ccc1O	?	18µM	?	-86
COc1ccc(/C=C/C(=O)NC(=S)N2CCN(c3ccccn3)CC2)cc1OC	?	?	.	.
O=C(O)c1cc(N/N=C/c2ccc(N3CCOCC3)s2)ccc1Cl	.	?	20µM	?
COC(=O)/C(C(C)=O)=C(/C=C/C=C/N(C)C)N(C)C	.	.	/	.
O=C(CS(=O)(=O)c1ccccc1)Nc1nc2ccccc2s1	.	.	.	.
CC[C@@H](C)CN1C(=O)N[C@@H](c2ccccc2)C(C(=O)OC)=C1C	/	.[11.4 µM]	/	/
CSc1nnc(C)c(/C=C/Nc2ccc(C)cc2)n1	-67	.	.	.
C#CCOCCOCCOCCNc1nc(N2CCN(C(=O)[C@H](CCCCN)n3cc(C(N)CO)nn3)CC2)nc(N2CCN(C(=O)[C@H](CCC(=O)O)n3cc(C(N)CC(C)C)nn3)CC2)n1 (stereo partly drawn)	/	20µM	/	/
COC(=O)C1CC1C(NC(=O)[C@@H]1CCCN1)c1ccccc1 (stereo partly drawn)	/	.	/	/
Cc1ccc(CC(=O)O/N=C(\N)c2ccncc2)cc1	.	/	/	.
C/C=C/C1=Cc2ccccc2C(C(C(=O)OC)C(=O)OC)N1C(=O)OC (stereo not drawn)	/	.	/	/
Cc1cccc(C)c1NC(=O)COC(=O)c1cccc2c1C(=O)c1ccccc1C2=O	.	.	.	.
CC(C)(C)NC(=O)[C@@H]1C[C@H]2CCCC[C@@H]2CN1C[C@H](O)[C@H](Cc1ccccc1)NC(=O)[C@@H](CC(N)=O)NC(=O)c1ccc2ccccc2n1	/	.	/	/
COCCOC(=O)c1[nH]c2c(c1C)C(=O)CC(c1ccccc1)C2 (stereo not drawn)	.	.	.	.
Cc1ccc(Nc2c(-c3ccccn3)nc3cccc(C)n23)cc1	-98	.	/	-88
Cc1ccnc(NC(c2ccccc2)c2ccc3cccnc3c2O)c1 (stereo not drawn)	-88	/	/	-78
CCCCC1=CC2=C(c3ccco3)C(=O)C(C)(OC(=O)c3ccc(OC)cc3)C(=O)C2=CN1CCc1ccccn1 (stereo not drawn)	.	8.9µM!	/	.
O=C(O)c1ccc2c(c1)[C@@H]1C=CC[C@@H]1[C@H](c1ccccn1)N2	.	/	/	-77
CC(C)(C)C1=CC(=Nc2ccccc2N)C=C(C(C)(C)C)C1=O	-79	.	.	-81
CCCCCC/C=N/Nc1nnc(Cc2ccc(OC)c(OC)c2)c(=O)[nH]1	?	/	/	-74
O=c1oc2ccccc2c2oc3cc(O)c(O)cc3c12	.	28µM	?	.
COC(=O)N[C@H](C[N+](=O)[O-])c1cccc(C)c1	/	.	/	/
Cc1nc(C)c(C(=O)N/N=C/c2c[nH]c3ccccc23)s1	.	?	/	.
Cc1cc(C)nc(/N=c2/ssnc2Cl)c1	.	.	.	.
SMILES	CtBP-E1A inh	JMJD2E inh	L3MBTL1 block	Six1-Eya2 inh
COCc1ccc(O)c2ncccc12	-95	10µM	/	-91
CC(C)CCC(CCN1CCOCC1)c1ccc2c(c1)OCO2 (stereo not drawn)	.	?	.	.
C=C(C)C(=O)/C=C/c1ccc(C(F)(F)F)cc1	/	.	/	/
CC1CCN(S(=O)(=O)c2cn(CC(=O)N3CCN(c4cccc(C(F)(F)F)c4)CC3)cn2)CC1	.	/	/	.
O=c1cc(-c2cc(O)c(O)c(O)c2)oc2cc(O)cc(O)c12	/	10µM	/	/
CCOC(=O)CCCCC(=O)c1[nH]c(=O)[nH]c1CSc1nc2ccccc2[nH]1	.	?	13µM	.
O=C(NCc1ccc(/C=c2\sc3n(c2=O)CCN=3)o1)C(=O)Nc1ccccc1	/	.	25µM	/
COCCCNC(=O)COc1cc2c(c3oc(=O)c(C)c(C)c13)CCC(C)(C)O2	.	/	/	.
Cc1ccc(/C=C2/NC(=O)N(Cc3ccc(Br)cc3)C2=O)o1	.	?	.	.
O=C(Nc1cccc(C(F)(F)F)c1)c1ccc2nc(-c3ccco3)c(-c3ccco3)nc2c1	?	14µM	/	-77
COc1ccccc1CNCC(=O)Nc1cc(S(=O)(=O)N2CCCCCC2)ccc1Cl	.	?	.	.
N#Cc1c(=O)c2nc(NCc3ccccc3)ncc2n2ccccc12	?	?	/	-65.8
Cc1cccnc1C(NC(=O)C1CCN(CCOc2ccc(F)cc2)CC1)c1ccc(F)cc1 (stereo not drawn)	.	/	/	.
Nc1ccccc1NC1CCCCC1	.	14µM	/	.
COc1ccc(CCNC(=O)c2c(Cl)ccc(Cl)c2OC)cc1OC	.	/	.	.
CC(C)(S)[C@@H](N)C(=O)O	.	2.2µM	.	.
O=C(CSc1nnc(NC2CCCCC2)s1)Nc1ccc2c(c1)C(=O)c1ccccc1C2=O	/	.	.	?
CC(C)c1ccc(N2C(=O)CC(Sc3ncn[nH]3)C2=O)cc1 (stereo not drawn)	.	1.6µM	/	.
CC(C)Cn1nnnc1S(=O)(=O)Cc1ccccc1	/	.	/	/
Cc1cccc(Oc2nc(-c3ccccn3)nc3ccccc23)c1	?	.	?	?
CCOc1ccc(NC(=O)CN(C)C(=O)CSCc2ccc(C)cc2)cc1OCC	.	/	.	.
Cn1c(CNC(=O)c2ccc(F)cc2)cc2ccccc21	/	/	.	.
Cc1ccc2[nH]c3c(c2c1)CN(C(=O)CN1CCN(c2cccc(C)c2C)CC1)CC3	.	22µM	.	.
CC(=O)OC1CC2C(C)(C)C(=O)C=C[C@]2(C)C2CC[C@@]3(C)C(c4ccoc4)OC(=O)C4O[C@@]43[C@]12C (stereo partly drawn)	/	.	/	/
Fc1cccc(F)c1/C=N/NC(=S)Nc1cccnc1	.	.	.	.
SMILES	CtBP-E1A inh	JMJD2E inh	L3MBTL1 block	Six1-Eya2 inh
Cc1[nH]n(-c2ccccc2)c(=S)c1C=Nc1ccc([N+](=O)[O-])cc1	.	6.3µM	.	.
COc1cc(C(O)c2nc3ccccc3n2C(C)C)cc(OC)c1OC (stereo not drawn)	.	/	.	.
COc1ccc(-c2nn(-c3ccccc3)cc2/C=N/NC(=O)c2ccc(Br)o2)cc1	.	?	35µM	.
CC1(NC(=O)CC[N+](C)(C)CCO)CS(=O)(=O)CC1S(=O)(=O)[O-] (stereo not drawn)	/	.	13µM	/
O=C(/C=C/c1ccco1)Nc1cccc(C(=O)Nc2ccccc2C(=O)O)c1	?	.	14µM	?
CO[C@@H]1C=CO[C@]2(C)Oc3c(C)c(O)c4c(O)c(c(C=NN5CCN(C)CC5)c(O)c4c3C2=O)NC(=O)C(C)=CC=C[C@H](C)[C@H](O)[C@H](C)[C@H](O)[C@H](C)[C@H](OC(C)=O)[C@H]1C	/	.	/	/
CCCC[C@H](CC)CN=C(N)NC(N)=NCCCCCCN=C(N)NC(N)=NC[C@@H](CC)CCCC	/	.	/	/
COc1ccccc1/C=N/NC(=O)c1ccc(C)nc1	/	/	.	.
